# Assay results published in publication PMC4336329 (PLoS ONE, 2015).
# The campaign covered roughly 310,000 compounds. About 14,000 (4.5%) showed an effect of 50% or more. Effects have a minus sign here. Shown is part of a subset that was picked to be rich in strong results.
# Biological target: human ether-à-go-go-related gene (hERG) potassium channel (human, UniProt Q12809)
# Test: primary screen, population patch clamp on CHO cells stably expressing hERG; higher = less effect of the substance
# 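Also: peak tail current of the secondary pulse compared with the same well before compound.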
# Sequence of human ether-à-go-go-related gene (hERG) potassium channel (Q12809 whole entry, looked up): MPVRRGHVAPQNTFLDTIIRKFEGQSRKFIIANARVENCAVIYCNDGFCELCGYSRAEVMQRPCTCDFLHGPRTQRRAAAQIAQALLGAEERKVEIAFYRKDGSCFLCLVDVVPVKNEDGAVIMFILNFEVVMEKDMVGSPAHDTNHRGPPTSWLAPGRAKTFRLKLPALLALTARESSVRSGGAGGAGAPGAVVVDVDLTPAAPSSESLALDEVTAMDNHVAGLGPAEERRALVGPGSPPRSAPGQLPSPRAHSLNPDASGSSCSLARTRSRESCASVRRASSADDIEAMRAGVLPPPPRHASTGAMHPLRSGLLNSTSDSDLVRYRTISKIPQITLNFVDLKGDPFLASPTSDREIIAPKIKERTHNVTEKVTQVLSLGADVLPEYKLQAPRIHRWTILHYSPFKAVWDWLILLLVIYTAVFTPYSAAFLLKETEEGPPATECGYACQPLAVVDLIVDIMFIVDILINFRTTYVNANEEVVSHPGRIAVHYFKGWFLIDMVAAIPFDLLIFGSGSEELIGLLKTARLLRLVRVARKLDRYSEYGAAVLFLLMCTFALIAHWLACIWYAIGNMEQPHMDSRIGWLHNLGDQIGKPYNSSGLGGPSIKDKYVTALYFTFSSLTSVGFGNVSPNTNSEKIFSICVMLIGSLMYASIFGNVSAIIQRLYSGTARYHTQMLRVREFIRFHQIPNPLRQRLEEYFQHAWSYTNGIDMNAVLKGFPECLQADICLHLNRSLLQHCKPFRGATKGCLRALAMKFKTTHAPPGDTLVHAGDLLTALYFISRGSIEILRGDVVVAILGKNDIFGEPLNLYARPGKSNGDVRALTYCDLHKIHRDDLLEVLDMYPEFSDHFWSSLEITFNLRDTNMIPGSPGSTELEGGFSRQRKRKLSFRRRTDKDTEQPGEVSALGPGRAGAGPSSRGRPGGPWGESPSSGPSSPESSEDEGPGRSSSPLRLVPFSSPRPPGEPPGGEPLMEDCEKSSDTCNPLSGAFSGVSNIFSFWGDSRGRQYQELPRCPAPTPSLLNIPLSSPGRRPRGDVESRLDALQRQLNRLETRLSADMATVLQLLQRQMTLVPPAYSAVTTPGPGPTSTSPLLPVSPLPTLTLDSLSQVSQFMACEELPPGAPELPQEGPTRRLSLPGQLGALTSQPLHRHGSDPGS
row,SMILES,"hERG current change (%, negative = inhibition) at 10uM"
1,C/C(=N\NC(=O)c1ccco1)c1ccc(NC(=O)c2cccs2)cc1,5.09%
2,Cn1cc(CN2CCC(n3nccc3NC(=O)C3CCCC3)CC2)cn1,12.6%
3,CCc1cccc(NC(=O)C2CC2c2ccccc2)c1 (stereo not drawn),14.5%
4,O=C(CCc1nc2ccccc2[nH]1)NCc1ccc2c(c1)OCO2,-38.1%
5,O=c1c2ccccc2oc2ccc(NCCCN3CCOCC3)cc12,-41.9%
6,COc1ccc(-c2csc3ncnc(N4CCN(C(=O)c5ccco5)CC4)c23)cc1,-75.3%
7,CC(=O)Nc1cc(C(=O)NCc2ccco2)ccc1Sc1ccc(F)cc1,-40.8%
8,O=C(CSc1nc2ccccc2c(=O)n1-c1ccccc1Cl)NC1CCS(=O)(=O)C1 (stereo not drawn),6.55%
9,Cc1nn(CC(=O)N2CCN(Cc3ccccc3)CC2)c(=O)c2ccccc12,-2.85%
10,Cc1ccc(NC(=O)Cn2cc(C=O)c3ccccc32)cc1,17.5%
11,CN(CCCS(=O)(=O)[O-])c1ccc(/C=C/c2ccc3ccccc3[n+]2C)cc1,19.6%
12,O=C(O)c1ccc(NS(=O)(=O)c2ccc(N3CCCC3)c([N+](=O)[O-])c2)cc1,11.3%
13,CCCC1=Nc2cc(C(=O)NCCN3CCCC3)ccc2Sc2ccccc21,-21.2%
14,CC1CCN(Cc2ccc(NC(=O)C3CCN(c4nnc(-n5cccc5)s4)CC3)cc2)CC1,1.05%
15,CCN(CC)S(=O)(=O)c1ccc(N2CCOCC2)c(NS(=O)(=O)c2ccc(C(C)C)cc2)c1,-6.87%
16,O=C(CN1CCN(Cc2ccc(F)cc2Cl)CC1)NCc1ccccc1,-23.2%
17,CCOc1ccc(Nc2nc(N)nc(CSC(=S)N3CCN(c4ccccc4)CC3)n2)cc1,17.2%
18,Cc1cc([N+](=O)[O-])nn1CC(=O)Nc1ccccn1,5.51%
19,CC1=C(C(=O)Nc2ccccc2)C(c2ccco2)C(C#N)=C(SCC(=O)Nc2cccc(C)c2C)N1 (stereo not drawn),17.9%

row,SMILES,"hERG current change (%, negative = inhibition) at 10uM"
1,Cc1cccc(NC(=O)c2cc(-c3cc(Cl)ccc3O)n[nH]2)c1,18.2%
2,COc1ccc(C)cc1NC(=O)COC(=O)C1CCN(C(=O)c2ccc(Cl)cc2)CC1,-79.1%
3,CC(=O)c1nc2ccccc2n1S(=O)(=O)c1ccc(C)cc1,17.3%
4,CCCCN(C)C(=O)c1nc2ccccn2c1CN1CCN(c2ncccn2)CC1,-10.2%
5,O=C(C1=C[C@H](C2CCCCC2)C[C@H](OCCCCO)O1)N1CCN(Cc2ccccc2)CC1,-46.4%
6,CC1(C)CCC(=O)C=C1Nc1ccc(F)c(Cl)c1,7.56%
7,COC(=O)c1[nH]c(C)c(/C(O)=C2\C(=O)C(=O)N(CCN(C)C)C2c2cc(OC)ccc2OC)c1C (stereo not drawn),13.6%
8,CCc1ccc(N2C(=O)NC(=O)C(CCc3ccncc3)(CCc3ccncc3)C2=O)cc1,-69.9%
9,Cc1nn(-c2ccccc2)c2[nH]c(=O)c(CNCc3ccc4c(c3)OCO4)cc12,-28.7%
10,O=C(CN1CCCCCC1)Nc1ccc(Br)cc1,-32.3%
11,O=C(NNC(=O)C1CC=CCC1)c1ccccc1O (stereo not drawn),-4.58%
12,c1ccc(CN2CCN(Cc3ccc4ccccc4c3)CC2)cc1,5.24%
13,COc1cc(/C=C/C(=O)OCC(=O)N2CCN(C(=O)c3ccco3)CC2)ccc1O,2.55%
14,CC(C)(C)c1ccc(C(=O)Nc2ccc(O)c3c(=O)cc(-c4ccccc4Cl)oc23)cc1,-3.26%
15,Cc1cc(F)ccc1S(=O)(=O)Nc1ccc(C(=O)N2CCCCCC2)cc1,-27.6%
16,Cc1ccc(Cl)cc1NC(=O)COC(=O)C1CCCC1,-75.8%
17,COc1ccc(C2NN=C(c3ccc(C)cc3)S2)cc1 (stereo not drawn),4.2%
18,C=CCN(C(=O)C1CC(=O)N(C2CCCC2)C1)c1nc(-c2ccc(S(C)(=O)=O)cc2)cs1 (stereo not drawn),-47.1%
19,COc1ccc2[nH]c(CN3CCN(CC=C(C)C)C(CCO)C3)c(C)c2c1 (stereo not drawn),-17.1%

row,SMILES,"hERG current change (%, negative = inhibition) at 10uM"
1,CC(C)(C)C(=O)NC(NC(=O)C(C)(C)C)c1ccc([N+](=O)[O-])cc1,8.18%
2,O=C(NCC(c1cccs1)N1CCOCC1)c1cc(-c2ccc(F)cc2)nc2ccccc12 (stereo not drawn),-55.9%
3,Cc1ccc(C)c(S(=O)(=O)NCc2ccc(C(=O)N3CCN(c4ccccc4)CC3)cc2)c1,-3.21%
4,CN1CCN(C(=O)/C(=C\c2cccs2)NC(=O)c2cccs2)CC1,-72.5%
5,Cc1ccc(CN2C(=O)CCC2C(=O)NCCc2ccccc2)cc1 (stereo not drawn),7.99%
6,Cc1ccc(CC(=O)N2CCN(C(=O)c3ccco3)CC2)cc1,-7.76%
7,CCCCn1nc(C(=O)N2CCc3ccccc32)c2ccccc2c1=O,-28.4%
8,CCn1c(COc2ccc(=O)n(-c3ccccc3)n2)nnc1SCc1ccc(OC)cc1,-67.7%
9,Cc1ccccc1N1CCN(CCCOc2ccc3c(C)cc(=O)oc3c2)CC1,-75.3%
10,COc1ccc2c(c1)c1ccccc1n2C,11%
11,Cc1cc(OC(C)C(=O)N2CCN(c3ccc(F)cc3)CC2)c2c(C)cc(=O)oc2c1 (stereo not drawn),-1.27%
12,CC1(C)CC(=O)c2sc(N3CCCCC3)nc2C1,-2.83%
13,COc1cc(NC(=O)C2CCC(CNc3c(N4CCC(C)CC4)c(=O)c3=O)CC2)cc(OC)c1 (stereo not drawn),16.7%
14,Cn1c(=O)[nH]c(=O)c2c1nc(N1CCCCCC1)n2CCCSc1nc2ccccc2o1,-38.3%
15,Cc1cccc(NC(=S)NCc2ccc3c(c2)cc(C)n3C)c1C,-9.2%
16,Cc1ccc(CCNC(=O)CN(C)S(=O)(=O)c2ccc3c(c2)c(=O)n(C)c(=O)n3C)cc1,-11.7%
17,O=C(CN1CCCCCCC1)N/N=C/c1ccc([N+](=O)[O-])o1,-52.1%
18,CCc1ccc(NC(=S)NC2CC3CCCC(C2)N3Cc2ccccc2)cc1 (stereo not drawn),-70.9%
19,O=C(Cn1cccc1C(=O)c1ccccc1)NCc1ccc(Cl)cc1,18.7%
